Measurements: the supplement of paper PMC12645437, “Orthogonal IMiD-Degron Pairs Induce Selective Protein Degradation in Cells” (ACS Chemical Biology, 2025)
In all, about 8,300 sequences were measured (“log2 fold change of degron read counts, EGFP-low vs EGFP+ sorted cells (limma voom), compound-induced degradation”: median about -1.1, highest 2% from about 3.2 on). Many of the other results were omitted from the sample, so the highest values are more common in it than they were.

T1: CRBN, Q96SW2
T1 chain: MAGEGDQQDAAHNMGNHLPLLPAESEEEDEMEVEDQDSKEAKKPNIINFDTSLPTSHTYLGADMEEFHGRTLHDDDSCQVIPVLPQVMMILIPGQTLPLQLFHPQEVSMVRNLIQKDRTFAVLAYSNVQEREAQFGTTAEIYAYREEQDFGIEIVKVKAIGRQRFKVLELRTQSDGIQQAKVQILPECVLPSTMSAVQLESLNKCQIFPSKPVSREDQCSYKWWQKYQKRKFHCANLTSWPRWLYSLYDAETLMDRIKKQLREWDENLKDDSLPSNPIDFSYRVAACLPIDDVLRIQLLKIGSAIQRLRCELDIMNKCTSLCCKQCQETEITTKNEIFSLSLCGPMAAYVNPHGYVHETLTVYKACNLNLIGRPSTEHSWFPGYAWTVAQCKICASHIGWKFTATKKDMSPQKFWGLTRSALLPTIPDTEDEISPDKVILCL


Target: T1, CRBN, Q96SW2
Assay: log2 fold change of degron read counts, EGFP-low vs EGFP+ sorted cells (limma voom), compound-induced degradation; higher = more compound-induced degradation of the degron-EGFP fusion; degrons are variants of IKZF1/3 zinc finger 2; compound dose not given here
Settings: Jurkat, 18 h
[1] = compound: compound 19 (5-tert-butyl-thalidomide)
[2] = compound: compound 22 (5-morpholino-thalidomide)
[3] = compound: compound 33 (diphenyl IMiD analogue)
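Also: pooled lentiviral library of zinc finger degron-EGFP fusions in mCherry-positive Jurkat cells, FACS-sorted after compound exposure, with degron abundance counted by next-generation sequencing.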

Sequence	log2 fold change of degron read counts [1]	log2 fold change of degron read counts [2]	log2 fold change of degron read counts [3]	log2 fold change of degron read counts (compound: thalidomide)
FGCSVCGHIFTQKGNLLRHIKL [46F_47G_49S_50V_52G_53H_54I_55F_67L_, Q9UKT9]	-1.23	-2.7	-2.06	-1.9
LHCPICGFDCTQKGNLLRHIKL [46L_47H_49P_50I_52G_53F_54D_55C_67L_, Q9UKT9]	-1.62	-1.37	0.393	-0.313
FICNQCGREFTQKGNLLRHIKL [46F_47I_49N_50Q_52G_53R_54E_55F_67L_, Q9UKT9]	-2.93	-3.08	-3.08	-3.43
FQCEQCGACFTQKGNLLRHIKL [46F_47Q_49E_50Q_52G_53A_54C_55F_67L_, Q9UKT9]	-1.81	0.107	0.542	3.02
FCCPICGANFTQKGNLLRHIKL [46F_47C_49P_50I_52G_53A_54N_55F_67L_, Q9UKT9]	2.07	2.16	2.33	2.22
FMCEICGRGFTQKGNLLRHIKL [46F_47M_49E_50I_52G_53R_54G_55F_67L_, Q9UKT9]	-1.28	-1.8	-0.771	-1.76
LQCPICGFICTQKGNLLRHIKL [46L_47Q_49P_50I_52G_53F_54I_55C_67L_, Q9UKT9]	-0.0184	2.22	2.06	3.45
LLCPICGFRCTQKGNLLRHIKL [46L_47L_49P_50I_52G_53F_54R_55C_67L_, Q9UKT9]	0.662	-0.346	0.856	2.44
LSCPICGFICTQKGNLLRHIKL [46L_47S_49P_50I_52G_53F_54I_55C_67L_, Q9UKT9]	1.06	1.05	1.47	0.848
LQCPICGFRCTQKGNLLRHIKL [46L_47Q_49P_50I_52G_53F_54R_55C_67L_, Q9UKT9]	0.322	1.54	0.782	3.35
LECPICGFRCTQKGNLLRHIKL [46L_47E_49P_50I_52G_53F_54R_55C_67L_, Q9UKT9]	1.29	0.491	2.73	3.62
LMCPICGFRCTQKGNLLRHIKL [46L_47M_49P_50I_52G_53F_54R_55C_67L_, Q9UKT9]	0.588	1.13	2.13	2
LRCPICGFRCTQKGNLLRHIKL [46L_47R_49P_50I_52G_53F_54R_55C_67L_, Q9UKT9]	-0.000253	-0.254	0.655	1.06
LTCPICGFRCTQKGNLLRHIKL [46L_47T_49P_50I_52G_53F_54R_55C_67L_, Q9UKT9]	1.45	2.61	1.91	2.92
LYCPICGFRCTQKGNLLRHIKL [46L_47Y_49P_50I_52G_53F_54R_55C_67L_, Q9UKT9]	3.08	3.4	1.5	1.15
LVCPICGFRCTQKGNLLRHIKL [46L_47V_49P_50I_52G_53F_54R_55C_67L_, Q9UKT9]	1.86	3.01	1.42	3.2
LTCPICGFICTQKGNLLRHIKL [46L_47T_49P_50I_52G_53F_54I_55C_67L_, Q9UKT9]	-0.0311	0.718	1.67	1.78
LDCPICGFRCTQKGNLLRHIKL [46L_47D_49P_50I_52G_53F_54R_55C_67L_, Q9UKT9]	2	0.931	1.11	2.55
